From PubChem BioAssay
Hits are enriched below; roughly 2.8% of the tested compounds scored in any of these assays.
LMP1 NFkB inh: Epstein-Barr LMP1 NF-kappaB reporter inhibition | inhibition, % at 12.5 µM | 350,000 compounds, 0.69% hits | LMP1-induced NF-kappaB luciferase reporter cells, luminescence | AID 504558; in the data active = inhibition above about 41%; inconclusive = no clear call, values can overlap the other calls
TRPM1 prom inh: MITF TRPM1 promoter inhibition in SK-MEL-5 cells | AID 488899 | 330,000 compounds, 0.83% hits | SK-MEL-5 TRPM1 promoter luciferase, 24 h | inhibition, % at 12.5 µM;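 active = mean inhibition across replicates of 60% or more, whatever share of single replicates reaches that level; inconclusive = some that reach 60%, reason not given; inactive = mean inhibition across replicates below 60%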
HIF-2a block: HIF-2a inhibition. 786-0 RCC cells HIF-2a reporter, luciferase luminescence, overnight. inhibition, % at 18.8 µM. 360,000 compounds, 0.72% hits. AID 624352;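 active = inhibition of the luminescence signal of 40% or more relative to plate controls, in a single-dose primary screen at 18.75 µM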
Peg3 promoter: reduces Peg3 promoter-driven luciferase expression in HeLa | HeLa PEG-Prom luciferase reporter, luminescence, overnight | inhibition, % at 20 µM | AID 588405 | 360,000 compounds, 1.7% hits;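 active = inhibition of at least 50% at 20 µM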
Shn3 3UTR inh: Schnurri-3 reporter inhibition in Clone20 osteoblasts | inhibition, % at 12.5 µM | AID 588674 | 360,000 compounds, 0.52% hits | Clone20 osteoblast Shn3 3'UTR firefly luciferase, 24 h;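 active = mean inhibition of at least 75% with every replicate also reaching 75%; inconclusive = mean inhibition at least 75% but some replicate below; inactive = mean inhibition below 75%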
PAX8 inh HTS: inhibitors of PAX8 transcriptional activity in RMG-I cells; RMG-I TPO-luciferase reporter, SteadyGlo, 24 h; inhibition, % at 12.6 µM; 360,000 compounds, 1.2% hits; AID 652154;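 active = mean replicate inhibition at least 60% with every replicate also reaching 60%; inconclusive = only one of the two criteria is met; inactive = mean below 60% and not all replicates reaching 60%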;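 note: luciferase light reporting Pax8 driven TPO promoter activity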
Mdm2 MdmX conf: confirmation of inhibitors of human Mdm2/MdmX interaction, set 2; shares compounds with HIF-2a block; SaOS-2 split-luciferase Mdm2/MdmX complementation, luminescence; inhibition, % at 8 µM; 740 compounds, 99% hits; AID 504601;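 active = mean inhibition of the luminescence signal across two replicates at or above 26 percent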
Target sequence (O15151 whole entry, looked up): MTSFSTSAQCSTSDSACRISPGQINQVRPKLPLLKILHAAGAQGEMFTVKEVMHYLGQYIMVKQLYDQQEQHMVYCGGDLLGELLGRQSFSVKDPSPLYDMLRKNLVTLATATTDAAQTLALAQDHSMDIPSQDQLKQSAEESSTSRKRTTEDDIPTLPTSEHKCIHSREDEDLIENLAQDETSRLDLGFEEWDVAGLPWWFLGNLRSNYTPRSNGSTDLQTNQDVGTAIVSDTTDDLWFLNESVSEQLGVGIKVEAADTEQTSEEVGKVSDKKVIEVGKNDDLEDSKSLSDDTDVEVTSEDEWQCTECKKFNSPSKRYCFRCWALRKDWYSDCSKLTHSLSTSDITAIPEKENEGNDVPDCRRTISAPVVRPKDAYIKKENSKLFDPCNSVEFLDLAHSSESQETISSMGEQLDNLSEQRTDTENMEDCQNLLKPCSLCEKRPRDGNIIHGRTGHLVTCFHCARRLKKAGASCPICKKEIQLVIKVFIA
Target sequence (Q00987 whole entry, looked up): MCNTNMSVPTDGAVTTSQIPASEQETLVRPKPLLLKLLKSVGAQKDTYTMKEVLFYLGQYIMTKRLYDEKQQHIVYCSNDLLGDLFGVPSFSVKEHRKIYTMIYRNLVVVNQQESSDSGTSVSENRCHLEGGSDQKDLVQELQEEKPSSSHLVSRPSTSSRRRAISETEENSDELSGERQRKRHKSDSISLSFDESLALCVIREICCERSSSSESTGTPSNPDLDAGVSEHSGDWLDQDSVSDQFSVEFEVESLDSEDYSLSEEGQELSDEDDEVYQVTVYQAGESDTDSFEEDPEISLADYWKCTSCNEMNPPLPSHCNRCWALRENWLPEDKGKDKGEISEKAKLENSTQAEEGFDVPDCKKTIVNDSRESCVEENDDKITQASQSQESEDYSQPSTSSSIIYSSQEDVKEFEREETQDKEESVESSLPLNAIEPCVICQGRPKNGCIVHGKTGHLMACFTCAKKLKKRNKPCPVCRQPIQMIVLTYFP
HIF-2a inh conf: confirmation of HIF-2a inhibitors; shares compounds with HIF-2a block; 786-0 RCC cells, HIF-2a luciferase reporter luminescence, overnight; 1,800 compounds, 56% hits; inhibition, % at 18.8 µM;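 active = mean inhibition across four replicates of at least 40 percent at the single tested concentration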
HIF-1a cs: HIF-1a inhibition counter-screen for HIF-2a hits | shares compounds with HIF-2a block | MiaPaCa-2 HIF-1a luciferase reporter, desferoxamine, overnight | inhibition, % at 18.8 µM | 1,800 compounds, 72% hits | AID 651589;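 active = mean inhibition of the reporter signal across four replicates at the single tested dose of 50% or more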
Each line names hits and unclear results; the compound was inactive in the other large screens (follow-up assays come after a bar, where shown).

CCCCCCCCNCCS(=O)(=O)NCCCCCCCC	HIF-2a block 51, Peg3 promoter 95 | HIF-2a inh conf inactive | HIF-1a cs 106
COC(=O)CCn1nnc(-c2ccc(C(C)C)cc2)n1	LMP1 NFkB inh inconclusive, TRPM1 prom inh 68, HIF-2a block 91 | HIF-2a inh conf 96 | HIF-1a cs 75
N=c1n(CC(=O)c2ccc(Br)s2)c2ccccc2n1Cc1ccccc1	TRPM1 prom inh 90, HIF-2a block 67, Peg3 promoter 101 | Mdm2 MdmX conf 102 | HIF-2a inh conf inactive | HIF-1a cs 106
COc1ccccc1OCCN1CSC(=S)N(C)C1	TRPM1 prom inh 69, HIF-2a block 88, Peg3 promoter 100 | HIF-2a inh conf inactive | HIF-1a cs 103
COc1cc(NC(=O)Cn2ncc(Cl)c(Cl)c2=O)c(C)cc1[N+](=O)[O-]	LMP1 NFkB inh 81, TRPM1 prom inh 103, HIF-2a block 93, Peg3 promoter 98, Shn3 3UTR inh 97, PAX8 inh HTS 91 | HIF-2a inh conf 98 | HIF-1a cs 106
Cc1noc2ncnc(Sc3c(Cl)cccc3Cl)c12	HIF-2a block 43, Peg3 promoter 97 (no result: PAX8 inh HTS) | HIF-2a inh conf inactive | HIF-1a cs 95
CNC(=O)C[C@@H]1CC[C@@H]2[C@@H](COc3ccc(NC(=O)C(C)C)cc3C(=O)N2C)O1	none (no result: LMP1 NFkB inh, TRPM1 prom inh, HIF-2a block, Peg3 promoter, Shn3 3UTR inh)
NC(N)=Nc1nc(-c2ccccc2)c2cc(F)ccc2n1	HIF-2a block 40, Peg3 promoter 88 | HIF-2a inh conf inactive | HIF-1a cs 79
CO[C@@H]1CN(C)C(=O)c2cc(NS(=O)(=O)c3ccc(Cl)cc3)ccc2OC[C@@H](C)NC[C@@H]1C	none (no result: LMP1 NFkB inh, TRPM1 prom inh, HIF-2a block, Peg3 promoter, Shn3 3UTR inh)
CC(C)NC(=O)Nc1ccc2c(c1)C(=O)N([C@@H](C)CO)C[C@H](C)[C@@H](CN(C)C)OCCCC[C@H](C)O2	none (no result: LMP1 NFkB inh, TRPM1 prom inh, HIF-2a block, Peg3 promoter, Shn3 3UTR inh)
O=C(CCl)N(c1ccccc1)C1CCS(=O)(=O)C1 (stereo not given)	TRPM1 prom inh inconclusive, Peg3 promoter 103 | Mdm2 MdmX conf 103
COC(=O)COc1ccc(S(=O)(=O)NCCC2=CCCCC2)cc1Cl	HIF-2a block 57 (no result: PAX8 inh HTS) | HIF-2a inh conf inactive | HIF-1a cs inactive
CCCn1c(=N)n(CC(=O)OCC)c2ccccc21	none (no result: PAX8 inh HTS)
O=c1[nH]c(CN2CCN(S(=O)(=O)/C=C/c3ccccc3)CC2)nc2ccccc12	none
CCc1ccc(OCC(=O)NC(NC(=S)Nc2ccccc2C)C(Cl)(Cl)Cl)cc1 (stereo not given)	HIF-2a block 41, Peg3 promoter 61, PAX8 inh HTS 116 | HIF-2a inh conf inactive | HIF-1a cs 64
O=C(C1CCCCC1)N1C[C@@H]2[C@H](c3ccccc31)[C@@H](CO)N2C(=O)c1ccccc1F	none (no result: LMP1 NFkB inh, TRPM1 prom inh, HIF-2a block, Peg3 promoter, Shn3 3UTR inh)
O=C(NCC1CC1)[C@@H]1[C@@H](CO)[C@@H]2Cn3c(cccc3=O)[C@@H]2N1Cc1cccc(F)c1	none (no result: LMP1 NFkB inh, TRPM1 prom inh, HIF-2a block, Peg3 promoter, Shn3 3UTR inh)
CC(C)n1cnc2c(NCc3ccccc3)cc(N[C@H](C)CO)cc21	TRPM1 prom inh 73, Peg3 promoter 67 (no result: PAX8 inh HTS) | Mdm2 MdmX conf 89
COc1ccc(NC(=O)c2cc([N+](=O)[O-])ccc2O)cc1	LMP1 NFkB inh 74.8, TRPM1 prom inh 83.7, HIF-2a block 70.7, Peg3 promoter 83.4, PAX8 inh HTS 100.2 | HIF-2a inh conf 85.5 | HIF-1a cs 101.8
Cc1nc(NC2=NCN(CCCN3CCOCC3)CN2)nc2c(C)cccc12	none (no result: PAX8 inh HTS) | Mdm2 MdmX conf 66
O=c1c(Cl)c(Cl)cnn1Cc1nnc(-c2ccc(Cl)cc2)o1	TRPM1 prom inh 87, HIF-2a block 94, Peg3 promoter 107 | HIF-2a inh conf inactive | HIF-1a cs 105
CC(=O)Nc1ccc(NC(=O)c2sc3nc4n(c(=O)c3c2C)CCCCC4)cc1	HIF-2a block 80 | HIF-2a inh conf 90 | HIF-1a cs 90
COc1ccc(NC(=O)Nc2ccc3c(c2)C(=O)N([C@@H](C)CO)C[C@@H](C)[C@@H](CN(C)C(=O)Nc2ccc4c(c2)OCO4)OCCCC[C@@H](C)O3)cc1	none (no result: LMP1 NFkB inh, TRPM1 prom inh, HIF-2a block, Peg3 promoter, Shn3 3UTR inh)
O=C(Nc1cccc(O)c1)c1cccc(C(=O)Nc2cccc(O)c2)c1	none
N#C[C@H]1[C@H](c2ccccc2)[C@@H](CO)N1C(=O)c1cc(Cl)cc(Cl)c1	none (no result: LMP1 NFkB inh, TRPM1 prom inh, HIF-2a block, Peg3 promoter, Shn3 3UTR inh)
Cc1cc(C)c(C(=O)/C=C/C=C/c2ccccc2)c(=O)[nH]1	none
Cc1ccc(C(C[N+](=O)[O-])n2nc(C)cc2C)cc1 (stereo not given)	none (no result: PAX8 inh HTS)
COC(=O)c1cc(=O)n(Cc2ccc(F)cc2)c(=Nc2ccccc2)s1	HIF-2a block 53.1, Peg3 promoter 54.9 | HIF-2a inh conf inactive | HIF-1a cs inactive
CC(=O)Nc1sc2c(c1-c1nc3ccccc3s1)CN(C(C)C)CC2	TRPM1 prom inh 64.2, Peg3 promoter 98.3 | Mdm2 MdmX conf 102.7
Oc1ccc(Nc2nc(N3CCCC3)c3ccccc3n2)cc1	HIF-2a block 46, Peg3 promoter 100 (no result: PAX8 inh HTS) | HIF-2a inh conf inactive | HIF-1a cs 104
CCCn1c(=N)n(CC(=O)c2ccc(OCC(=O)OC)cc2)c2ccccc21	HIF-2a block 47 | HIF-2a inh conf inactive | HIF-1a cs inactive
c1ccc(Nc2nc(-c3ccccn3)cs2)cc1	none
COc1ccc(C=NNC(=S)Nc2ccc(F)cc2)cc1OC	HIF-2a block 48 | HIF-2a inh conf inactive | HIF-1a cs inactive
Cc1ccc(C(O)(C(=O)NNc2ccccn2)c2ccc(C)cc2)cc1	none
C[C@@H]1CN([C@H](C)CO)C(=O)Cc2cc(NS(=O)(=O)c3ccc(F)cc3)ccc2O[C@@H]1CN(C)C(=O)Nc1cccc2ccccc12	none (no result: LMP1 NFkB inh, TRPM1 prom inh, HIF-2a block, Peg3 promoter, Shn3 3UTR inh)
CCCNC(=O)N(C)C[C@H]1Oc2cc(C3=CCCC3)ccc2S(=O)(=O)N([C@@H](C)CO)C[C@H]1C	none (no result: LMP1 NFkB inh, TRPM1 prom inh, HIF-2a block, Peg3 promoter, Shn3 3UTR inh)
COc1ccc(-c2oc3ncnc(NCCN4CCOCC4)c3c2-c2ccc(OC)cc2)cc1	LMP1 NFkB inh 48, HIF-2a block 47, Peg3 promoter 51 (no result: PAX8 inh HTS) | HIF-2a inh conf inactive | HIF-1a cs 90
